Results on 24 molecules are retold here after PubChem BioAssay (NCATS).

The structures appear in SMILES notation. Records with an inconclusive call do not appear. Active and inactive are the calls of the source. The call rests on the fitted dose curve; in most records, active means well fitted cell-killing curve with a large enough effect; inconclusive means small, poorly fitted or top-dose-only effect, or effect the other way; inactive means flat fitted curve, though single readings scatter.
Potency means the concentration at half of the fitted maximal effect.

In the experiment the test system is Es-2. Put plainly: Primary qHTS to identify gynecologic anti-cancer compounds using libraries of approved drugs and bioactive compounds (AID 1345084). Further: nearly all actives have a fitted effect of over 55% in size. As to conditions: Gynecologic cancer cell panel viability, ATPlite luminescence, 48 h; series mostly up to 57.5 µM. The essentials:
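Cells, 1,000 per well, were allowed to settle for 16 h at 37 C before compound addition. Five concentrations were tested for 48 h, and viability was read by ATPlite luminescence after 15 min at room temperature.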
With `Cc1cnc(Nc2ccc(F)cc2Cl)nc1-c1c[nH]c(C(=O)N[C@H](CO)c2cccc(Cl)c2)c1`, the Potency is 20 µM (active).
In the case of `COC(=O)Nc1ccc(-c2nc(N3CCOCC3)c3cnn(C4CCN(Cc5cccnc5)CC4)c3n2)cc1`, the Potency was 4.47 µM (active).
For `C=CC(=O)Nc1cc2c(Nc3ccc(F)c(Cl)c3)ncnc2cc1OCCCN1CCOCC1`, the Potency entry was “inactive”.
Turning to `O=C(Nc1ncc(-c2cc(C(F)F)nn2-c2c(Cl)cccc2Cl)s1)C1CC1`, the Potency is 3.16 µM (active).
The same measure for `COc1cc(C)c(Sc2cnc(NC(=O)c3ccc(CNC(C)C(C)C)cc3)s2)cc1C(=O)N1CCN(C(C)=O)CC1` (centres undefined): “inactive”; for `Nc1ncnc2c1c(-c1cnc3[nH]ccc3c1)nn2C1CCCC1`: 10 µM (active).
With `Cc1cc(C(=O)N2CCN(c3cccc(Cl)c3)CC2)n(-c2ccccc2)n1`, the Potency is 11.2 µM (active).
Take `COC(=O)C1=C(C)NC(C)=C(C(=O)OCCN2CCN(C(c3ccccc3)c3ccccc3)CC2)C1c1cccc([N+](=O)[O-])c1` (centres undefined): the Potency result is “inactive”.
On to `COc1cc2c(Nc3ccc(NC(=O)c4ccccc4)cc3)ncnc2cc1OCCCN1CCOCC1`, for which the Potency result is “inactive”.
Regarding `CN1CCN(Cc2ccc(NC(=O)Nc3ccc(Oc4cc(NC(=O)C5CC5)ncn4)cc3)cc2C(F)(F)F)CC1`, the Potency is 1.58 µM (active).
With `COc1cc2c(Oc3ccc(NC(=O)C4(C(=O)Nc5ccc(F)cc5)CC4)cc3F)ccnc2cc1OCCCN1CCOCC1`, the Potency is 25.1 µM (active).
The same measure for `Cc1cc(Nc2nc(N[C@@H](C)c3ccc(F)cc3)c(C#N)cc2F)n[nH]1`: 14.1 µM (active); for `Cc1nc(Nc2n[nH]c3c2CN(C(=O)N[C@H](CN(C)C)c2ccccc2)C3(C)C)c2sccc2n1`: 8.91 µM (active).
On to `Cc1[nH]nc2ccc(-c3cncc(OC[C@@H](N)Cc4ccccc4)c3)cc12`, for which the Potency is 8.91 µM (active).
For `Cn1cc(-c2ccncc2)c(-c2ccc(OCc3ccc4ccccc4n3)cc2)n1`, the Potency result is “inactive”.
Take `C=CC(=O)Nc1cccc(Oc2nc(Nc3ccc(N4CCN(C)CC4)cc3)ncc2Cl)c1`: the Potency entry is “inactive”.
Turning to `COc1cccc2nc(-c3cccs3)nc(NN3C(=O)C=C(C)C3=O)c12`, the Potency is 2.51 µM (active).
For the molecule `CC[C@@H]1C(=O)N(C)c2cnc(Nc3ccc(C(=O)NC4CCC(N5CCN(CC6CC6)CC5)CC4)cc3OC)nc2N1C(C)C` (some centres undefined), the Potency is 3.98 µM (active).
As for `Cc1cc(N2CCOCC2)cc2[nH]c(-c3c(NC[C@@H](O)c4cccc(Cl)c4)cc[nH]c3=O)nc12`, the Potency result was “inactive”.
Regarding `CNC(=O)CN1CCC(Oc2cc3c(Nc4cccc(Cl)c4F)ncnc3cc2OC)CC1`, the Potency entry is “inactive”.
In the case of `Cc1cc(Nc2cc(N3CCN(C)CC3)nc(Sc3ccc(NC(=O)C4CC4)cc3)n2)n[nH]1`, the Potency entry was “inactive”.
The same measure for `CCS(=O)(=O)c1cccc(-c2cc(C(=O)NC3CCN(C)CC3)c(C)c3[nH]c4ncc(C)cc4c23)c1`: 12.6 µM (active).
Consider `Nc1cccc(-c2cc3c(Oc4cccc(O)c4)ncnc3[nH]2)c1`, for which the Potency entry is “inactive”.
Consider `O=C(Cc1ccc(-c2ccc(OCCN3CCOCC3)cc2)cn1)NCc1ccccc1`, for which the Potency was 1.58 µM (active).
